# ± gives the standard deviation.
# T1: HaloTag-ATRX ADD domain (163-292)
# T1 chain: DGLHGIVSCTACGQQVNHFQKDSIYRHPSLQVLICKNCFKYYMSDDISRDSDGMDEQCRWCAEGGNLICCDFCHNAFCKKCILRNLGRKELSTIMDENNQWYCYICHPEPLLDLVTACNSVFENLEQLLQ
# Assays:
# Assay in all cases: peptide microarray binding signal (635 nm), min-max normalized on array (fraction of array maximum); higher = stronger binding
# Settings in all cases: peptide region: H3 1-13
# [1] = molecular target: T1, HaloTag-ATRX ADD domain (163-292)
# Procedure: (§1)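 Histone 13-mer peptides were synthesized as cellulose conjugates with a C-terminal 20-atom PEG linker and printed in triplicate on nitrocellulose. The sequence given is the unmodified backbone; PTMs (Kme1/2/3, Kac, Sph/Tph, Rme/Rme2a/Rme2s, Rcit) are listed in the label and the 'peptide modifications' condition. Slides were probed at 4 °C for 1 h with biotin-labelled (HQ)5-HaloTag reader fusions (ATRX-ADD, ING2-PHD) then streptavidin-Alexa647, or with rabbit histone antibodies then anti-rabbit Alexa647. The mean 635 nm signal of the triplicate spots was scaled 0-1 between the lowest and highest values on each array.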
# [2] = molecular target: HaloTag-ING2 PHD (mouse Ing2 200-280)
# Procedure: as §1
# [3] = molecular target: anti-H3K4me3 antibody ab8580
# Procedure: as §1
# [4] = molecular target: anti-H3K9me3 antibody ab8898
# Procedure: as §1
# [5] = peptide modifications: H3K4me2 H3K9ac, binder concentration: 1:2,000 dilution
# [6] = peptide modifications: H3K4me2 H3K9ac, binder concentration: 1:10,000 dilution
# [7] = peptide modifications: H3K4me2, binder concentration: 1:2,000 dilution
# [8] = peptide modifications: H3K4me2, binder concentration: 1:10,000 dilution
# [9] = peptide modifications: H3K9ac H3S10ph, binder concentration: 1:2,000 dilution
# [10] = peptide modifications: H3K4me3 H3K9me2, binder concentration: 1:2,000 dilution
# [11] = peptide modifications: H3K4me3 H3K9me2, binder concentration: 1:10,000 dilution
# [12] = peptide modifications: H3K4me2 H3K9me2, binder concentration: 1:2,000 dilution
# [13] = peptide modifications: H3K4me2 H3K9me2, binder concentration: 1:10,000 dilution
# [14] = peptide modifications: H3K4me2 H3K9me3, binder concentration: 1:2,000 dilution
# [15] = peptide modifications: H3K4me2 H3K9me3, binder concentration: 1:10,000 dilution
# [16] = peptide modifications: H3K4me3 H3K9me3, binder concentration: 1:2,000 dilution
# [17] = peptide modifications: H3K4me3 H3K9me3, binder concentration: 1:10,000 dilution
# [18] = peptide modifications: H3K9me2, binder concentration: 1:2,000 dilution
# [19] = peptide modifications: H3K9me2, binder concentration: 1:10,000 dilution
# [20] = peptide modifications: H3K9me1 H3S10ph, binder concentration: 1:2,000 dilution
# [21] = peptide modifications: H3K9me1 H3S10ph, binder concentration: 1:10,000 dilution
# [22] = peptide modifications: H3K4me2 H3T6ph, binder concentration: 1:2,000 dilution
# [23] = peptide modifications: H3K4me2 H3T6ph, binder concentration: 1:10,000 dilution
binder,measurement,setting,value
ARTKQTARKSTGG [H3 1-13 A R T Kme2 Q T A R Kac S T G G],peptide microarray binding signal,"[1]; peptide modifications: H3K4me2 H3K9ac, binder concentration: 50 nM",0.0115 ± 0.00036
same,peptide microarray binding signal,"[1]; peptide modifications: H3K4me2 H3K9ac, binder concentration: 500 nM",0.0237 ± 0.0019
same,peptide microarray binding signal,"[2]; peptide modifications: H3K4me2 H3K9ac, binder concentration: 10 nM",0.954 ± 0.21
same,peptide microarray binding signal,"[2]; peptide modifications: H3K4me2 H3K9ac, binder concentration: 100 nM",0.716 ± 0.27
same,peptide microarray binding signal,[3]; [5],0.298 ± 0.09
same,peptide microarray binding signal,[3]; [6],0.293 ± 0.1
same,peptide microarray binding signal,[4]; [5],0.00778 ± 0.00063
same,peptide microarray binding signal,[4]; [6],0.00824 ± 0.00044
ARTKQTARKSTGG [H3 1-13 A R T Kme2 Q T A R K S T G G],peptide microarray binding signal,"[1]; peptide modifications: H3K4me2, binder concentration: 50 nM",0.00564 ± 0.00013
same,peptide microarray binding signal,"[1]; peptide modifications: H3K4me2, binder concentration: 500 nM",0.0118 ± 0.00057
same,peptide microarray binding signal,"[2]; peptide modifications: H3K4me2, binder concentration: 10 nM",0.0623 ± 0.0073
same,peptide microarray binding signal,"[2]; peptide modifications: H3K4me2, binder concentration: 100 nM",0.0581 ± 0.0074
same,peptide microarray binding signal,[3]; [7],0.03 ± 0.01
same,peptide microarray binding signal,[3]; [8],0.0164 ± 0.0011
same,peptide microarray binding signal,[4]; [7],0.00156 ± 0.00023
same,peptide microarray binding signal,[4]; [8],0.00115 ± 2e-05
ARTKQTARKSTGG [H3 1-13 A R T K Q T A R Kac Sph T G G],peptide microarray binding signal,"[1]; peptide modifications: H3K9ac H3S10ph, binder concentration: 500 nM",0.0136 ± 0.00075
same,peptide microarray binding signal,"[2]; peptide modifications: H3K9ac H3S10ph, binder concentration: 100 nM",0.0173 ± 0.0011
same,peptide microarray binding signal,[3]; [9],0.000925 ± 2.1e-05
same,peptide microarray binding signal,[4]; [9],0.00113 ± 0.00013
ARTKQTARKSTGG [H3 1-13 A R T Kme3 Q T A R Kme2 S T G G],peptide microarray binding signal,"[1]; peptide modifications: H3K4me3 H3K9me2, binder concentration: 50 nM",0.0174 ± 0.00053
same,peptide microarray binding signal,"[1]; peptide modifications: H3K4me3 H3K9me2, binder concentration: 500 nM",0.0402 ± 0.003
same,peptide microarray binding signal,"[2]; peptide modifications: H3K4me3 H3K9me2, binder concentration: 10 nM",0.735 ± 0.11
same,peptide microarray binding signal,"[2]; peptide modifications: H3K4me3 H3K9me2, binder concentration: 100 nM",0.869 ± 0.12
same,peptide microarray binding signal,[3]; [10],0.929 ± 0.063
same,peptide microarray binding signal,[3]; [11],0.889 ± 0.23
same,peptide microarray binding signal,[4]; [10],0.11 ± 0.025
same,peptide microarray binding signal,[4]; [11],0.0347 ± 0.004
ARTKQTARKSTGG [H3 1-13 A R T Kme2 Q T A R Kme2 S T G G],peptide microarray binding signal,"[1]; peptide modifications: H3K4me2 H3K9me2, binder concentration: 50 nM",0.0279 ± 0.0029
same,peptide microarray binding signal,"[1]; peptide modifications: H3K4me2 H3K9me2, binder concentration: 500 nM",0.0628 ± 0.0034
same,peptide microarray binding signal,"[2]; peptide modifications: H3K4me2 H3K9me2, binder concentration: 10 nM",0.766 ± 0.063
same,peptide microarray binding signal,"[2]; peptide modifications: H3K4me2 H3K9me2, binder concentration: 100 nM",0.786 ± 0.077
same,peptide microarray binding signal,[3]; [12],0.408 ± 0.12
same,peptide microarray binding signal,[3]; [13],0.343 ± 0.15
same,peptide microarray binding signal,[4]; [12],0.0325 ± 0.0041
same,peptide microarray binding signal,[4]; [13],0.0104 ± 0.00076
ARTKQTARKSTGG [H3 1-13 A R T Kme2 Q T A R Kme3 S T G G],peptide microarray binding signal,"[1]; peptide modifications: H3K4me2 H3K9me3, binder concentration: 50 nM",0.133 ± 0.011
same,peptide microarray binding signal,"[1]; peptide modifications: H3K4me2 H3K9me3, binder concentration: 500 nM",0.21 ± 0.019
same,peptide microarray binding signal,"[2]; peptide modifications: H3K4me2 H3K9me3, binder concentration: 10 nM",1 ± 0.17
same,peptide microarray binding signal,"[2]; peptide modifications: H3K4me2 H3K9me3, binder concentration: 100 nM",1 ± 0.088
same,peptide microarray binding signal,[3]; [14],0.491 ± 0.058
same,peptide microarray binding signal,[3]; [15],0.325 ± 0.12
same,peptide microarray binding signal,[4]; [14],0.429 ± 0.054
same,peptide microarray binding signal,[4]; [15],0.369 ± 0.044
ARTKQTARKSTGG [H3 1-13 A R T Kme3 Q T A R Kme3 S T G G],peptide microarray binding signal,"[1]; peptide modifications: H3K4me3 H3K9me3, binder concentration: 50 nM",0.0752 ± 0.0036
same,peptide microarray binding signal,"[1]; peptide modifications: H3K4me3 H3K9me3, binder concentration: 500 nM",0.159 ± 0.022
same,peptide microarray binding signal,"[2]; peptide modifications: H3K4me3 H3K9me3, binder concentration: 10 nM",0.582 ± 0.018
same,peptide microarray binding signal,"[2]; peptide modifications: H3K4me3 H3K9me3, binder concentration: 100 nM",0.742 ± 0.14
same,peptide microarray binding signal,[3]; [16],1 ± 0.19
same,peptide microarray binding signal,[3]; [17],1 ± 0.19
same,peptide microarray binding signal,[4]; [16],0.46 ± 0.11
same,peptide microarray binding signal,[4]; [17],0.321 ± 0.037
ARTKQTARKSTGG [H3 1-13 A R T K Q T A R Kme2 S T G G],peptide microarray binding signal,"[1]; peptide modifications: H3K9me2, binder concentration: 50 nM",0.0139 ± 0.0015
same,peptide microarray binding signal,"[1]; peptide modifications: H3K9me2, binder concentration: 500 nM",0.0282 ± 0.0022
same,peptide microarray binding signal,"[2]; peptide modifications: H3K9me2, binder concentration: 10 nM",0.00668 ± 0.00014
same,peptide microarray binding signal,"[2]; peptide modifications: H3K9me2, binder concentration: 100 nM",0.00935 ± 0.00046
same,peptide microarray binding signal,[3]; [18],0.00104 ± 0.0001
same,peptide microarray binding signal,[3]; [19],0.000571 ± 1.1e-05
same,peptide microarray binding signal,[4]; [18],0.00128 ± 6.2e-05
same,peptide microarray binding signal,[4]; [19],0.000923 ± 9.6e-06
ARTKQTARKSTGG [H3 1-13 A R T K Q T A R Kme Sph T G G],peptide microarray binding signal,"[1]; peptide modifications: H3K9me1 H3S10ph, binder concentration: 50 nM",0.01 ± 0.00047
same,peptide microarray binding signal,"[1]; peptide modifications: H3K9me1 H3S10ph, binder concentration: 500 nM",0.0275 ± 0.00045
same,peptide microarray binding signal,"[2]; peptide modifications: H3K9me1 H3S10ph, binder concentration: 10 nM",0.00961 ± 0.00044
same,peptide microarray binding signal,"[2]; peptide modifications: H3K9me1 H3S10ph, binder concentration: 100 nM",0.02 ± 0.0008
same,peptide microarray binding signal,[3]; [20],0.000831 ± 3.9e-05
same,peptide microarray binding signal,[3]; [21],0.000171 ± 5.1e-06
same,peptide microarray binding signal,[4]; [20],0.00233 ± 0.00015
same,peptide microarray binding signal,[4]; [21],0.00138 ± 2.7e-05
ARTKQTARKSTGG [H3 1-13 A R T Kme2 Q Tph A R K S T G G],peptide microarray binding signal,"[1]; peptide modifications: H3K4me2 H3T6ph, binder concentration: 50 nM",0.00636 ± 7.4e-05
same,peptide microarray binding signal,"[1]; peptide modifications: H3K4me2 H3T6ph, binder concentration: 500 nM",0.0142 ± 0.0017
same,peptide microarray binding signal,"[2]; peptide modifications: H3K4me2 H3T6ph, binder concentration: 10 nM",0.139 ± 0.025
same,peptide microarray binding signal,"[2]; peptide modifications: H3K4me2 H3T6ph, binder concentration: 100 nM",0.385 ± 0.012
same,peptide microarray binding signal,[3]; [22],0.0372 ± 0.011
same,peptide microarray binding signal,[3]; [23],0.0131 ± 0.0018
same,peptide microarray binding signal,[4]; [22],0.00426 ± 0.0013
same,peptide microarray binding signal,[4]; [23],0.00271 ± 0.00042
